Data on 30 compounds can be found in PubChem BioAssay (NCATS).

The nature of test [1]: BET inhibitor-based combinations targeting novel dependencies in MECOM-rearranged (r) AML: UCSD-AML1 cell line (AID 2202235). Note: nearly all actives have a fitted effect of over 40% in size. The procedure, abridged: (§1)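 Cells at 500/well were exposed for 48 hr to MIPE v5.0 drugs as 11-point dose curves. Viability was read by CellTiter-Glo luminescence and normalized to DMSO and empty-well controls. Activity was expressed as AUC and per-cell-line Z-AUC.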

Test [2] can be described thus: BET inhibitor-based combinations targeting novel dependencies in MECOM-rearranged (r) AML: AML-191 cell line (AID 2202236; note: nearly all actives have a fitted effect of over 35% in size). Summed up: (§2)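 AML cell lines seeded at 500 cells/well, treated with 11-point dose curves for 48 h. Viability by CellTiter-Glo luminescence, normalised to DMSO and empty wells; activity expressed as AUC and per-cell-line Z-transformed AUC.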
Test [3] in a line: BET inhibitor-based combinations targeting novel dependencies in MECOM-rearranged (r) AML: AML-194 cell line (AID 2202237; note: nearly all actives have a fitted effect of over 40% in size). The procedure, abridged:
as §2

A short description of test [4]: BET inhibitor-based combinations targeting novel dependencies in MECOM-rearranged (r) AML: HNT-34 cell line (AID 2202234). Note: nearly all actives have a fitted effect of over 35% in size. Summed up: as §1
Test [5] in a line: BET inhibitor-based combinations targeting novel dependencies in MECOM-rearranged (r) AML: MV-4-11 cell line (AID 2202233). Note: nearly all actives have a fitted effect of over 45% in size. Summed up: as §1

Structures are written as SMILES. Records with an inconclusive call do not appear. Activity calls are given as the source filed them. Calls come from the whole dose curve; as a rule, active = well fitted curve in the direction sought with a large enough effect; inconclusive = small, poorly fitted or top-dose-only effect, or another doubt; inactive = no such curve, though single readings can be large; an effect the other way counts as inactive or inconclusive. Non-standard residues stand in square brackets, D forms with d. Residues, ends and D or L forms follow the SMILES beside them. Dip = N[C@H](C(=O)O)C(c1ccccc1)c1ccccc1
Potency is the fitted concentration of half-maximal effect.

Consider `Cc1ccc([C@@H]2O[C@H](CO)[C@@H](O)[C@H](O)[C@H]2O)cc1Cc1ccc(-c2ccc(F)cc2)s1`, for which the Potency entry in test [1] and in test [3] was “inactive” each time. Further, the Potency in test [2] was 20.9 µM (active).

Take `CO[C@H]1C[C@@H]2CC[C@@H](C)[C@@](O)(O2)C(=O)C(=O)N2CCCC[C@@H]2C(=O)O[C@H]([C@@H](C)C[C@@H]2CC[C@H](O)[C@H](OC)C2)CC(=O)[C@H](C)C=C(C)[C@@H](O)[C@@H](OC)C(=O)[C@H](C)C[C@H](C)C=CC=CC=C1C`: in test [1], the Potency was 0.0017 µM (active).

For the compound `CN(C)CCNC(=O)COc1c2cccc1Cc1cccc(c1OCC(=O)NCCN(C)C)Cc1cccc(c1OCC(=O)NCCN(C)C)Cc1cccc(c1OCC(=O)NCCN(C)C)C2`, the Potency in test [1] and in test [2] was 0.428 µM (active) throughout.

`CN1C(=O)N(c2cc(Cl)cc(Cl)c2)C(=O)[C@]12CN(Cc1cc(C(=O)O)cs1)C[C@H]2c1ccc(C#N)cc1`: the Potency entry in test [4], in test [1] and in test [3] was “inactive” in each case.

For `COc1ccc(Cl)cc1-c1cc(=O)[nH]c(=S)n1CC(N)=O`, the Potency entry in test [5], in test [1] and in test [3] was “inactive” throughout.

Take `CO[C@H]1/C=C/O[C@@]2(C)Oc3c(C)c(O)c4c(O)c(c5c(c4c3C2=O)=NC2(CCN(CC(C)C)CC2)N=5)NC(=O)/C(C)=C/C=C/[C@H](C)[C@H](O)[C@@H](C)[C@@H](O)[C@@H](C)[C@H](OC(C)=O)[C@@H]1C`: in test [1], the Potency entry is “inactive”. The Potency in test [2] is 18.6 µM (active).

With `CCc1cnn2c(NCc3ccc[n+]([O-])c3)cc(N3CCCC[C@H]3CCO)nc12`, the Potency in test [1] is 0.0235 µM (active); in test [2] it was 0.0263 µM (active); in test [3], 0.0372 µM (active).

Regarding `CC(=O)N1CCN(c2ccc(NC(=O)Cc3cnc(-c4ccnc(F)c4)c(C)c3)nc2)CC1`, the Potency result in test [4] and in test [3] was “inactive” throughout.

Regarding `Clc1cc(Cl)cc(CNc2ncncc2-c2ccc3c(c2)OCO3)c1`, the Potency in test [5] is 23.5 µM (active); in test [3] it was 26.3 µM (active). The Potency entry in test [1] is “inactive”.

Regarding `CCCCCCCCCCCCCC(=O)N[C@H](CO)[C@H](O)c1ccc([N+](=O)[O-])cc1`, the Potency entry in test [1] and in test [3] was “inactive” throughout.

`C/C=C/C[C@@H](C)C(=O)[C@H]1C(=O)N[C@@H](C(C)C)C(=O)N(C)CC(=O)N(C)[C@@H](CC(C)C)C(=O)N[C@@H](C(C)C)C(=O)N(C)[C@@H](CC(C)C)C(=O)N[C@@H](C)C(=O)N[C@H](C)C(=O)N(C)[C@@H](CC(C)C)C(=O)N(C)[C@@H](CC(C)C)C(=O)N(C)[C@@H](C(C)C)C(=O)N1C`: the Potency in test [5] was 8.11 µM (active); in test [2], 9.1 µM (active); in test [3] it was 10.2 µM (active).

On to `Cc1nc(C)c(CN2CCN(C(c3ccc(F)cc3)c3ccc(F)cc3)CC2)nc1C`, for which the Potency was 18.6 µM (active) in test [5] and 20.9 µM (active) in test [3].

For the compound `C[C@H]1C[C@@H](n2c(Nc3ccc(OC(F)(F)F)cc3)nc3cc(CCC(=O)O)ccc32)CC(C)(C)C1`, the Potency in test [5] was 20.9 µM (active); in test [2] it was 26.3 µM (active).

For the compound `C[C@@]1(c2ncncc2F)NC(=O)c2cc(-c3cn[nH]c3)ccc21`, the Potency in test [5] is 14.8 µM (active); in test [2], 20.9 µM (active).

Consider `CCCCN(CCCC)CCC(O)c1cc2c(Cl)cc(Cl)cc2c2cc(C(F)(F)F)ccc12` (stereo not given), for which the Potency in test [5] was 18.6 µM (active); in test [1] it was 26.3 µM (active); in test [3] it was 29.5 µM (active).

Consider `O=C(/C=C/c1ccc(Cl)cc1)N1CCC2(CC1)CN(Cc1ccc(Cl)c(Cl)c1)C(=O)O2`, for which the Potency in test [4] is 26.3 µM (active). Moreover, the Potency entry in test [3] is “inactive”.

As for `CC1=C(c2ccc(O)cc2)[C@H](c2ccc(OCCN3CCCCC3)cc2)Oc2cc(O)ccc21`, the Potency result in test [3] was “inactive”.

In the case of `COc1ccc(CC2c3cc(OC)c(OC)cc3CC[N+]2(C)CCC(=O)OCCCCCOC(=O)CC[N+]2(C)CCc3cc(OC)c(OC)cc3C2Cc2ccc(OC)c(OC)c2)cc1OC` (stereo not given), the Potency in test [5] is 18.6 µM (active). Besides, the Potency result in test [1] and in test [3] was “inactive” in each case.

`NCCCC[C@H](NC(=O)[C@@H](NC(=O)[C@H](Cc1c[nH]c2ccccc12)NC(=O)[C@H](CCCCN)NC(=O)[C@H](CCCCN)NC(=O)[C@H](Cc1c[nH]c2ccccc12)NC(=O)[C@H](Cc1c[nH]c2ccccc12)NC(=O)[C@H](CCCCN)NC(=O)[C@@H](N)CCCCN)C(c1ccccc1)c1ccccc1)C(N)=O` (H-KKWWKKW[Dip]K-NH2): the Potency entry in test [1] and in test [3] was “inactive” in each case.

Take `COc1ccc2nc(S(=O)Cc3ncc(C)c(OC)c3C)[nH]c2c1` (stereo not given): the Potency result in test [1], in test [2] and in test [3] was “inactive” throughout.

`O=C(Nc1cnccc1Cl)N1CCN(Cc2ccc3c(c2)OC(F)(F)O3)CC1`: the Potency entry in test [1] and in test [3] was “inactive” in each case.

Consider `CC[C@H](C)[C@@H]([C@@H](CC(=O)N1CCC[C@H]1[C@H](OC)[C@@H](C)C(=O)N[C@@H](Cc1ccccc1)c1nccs1)OC)N(C)C(=O)[C@@H](NC(=O)[C@H](C(C)C)N(C)C)C(C)C`, for which the Potency entry in test [4], in test [2] and in test [3] was “inactive” throughout.

In the case of `O=C(Nc1ccc(OC(F)(F)Cl)cc1)c1cnc(N2CC[C@@H](O)C2)c(-c2ccn[nH]2)c1`, the Potency in test [4] is 0.0105 µM (active); in test [3], 18.6 µM (active). Moreover, the Potency result in test [1] was “inactive”.

Take `CCS(=O)(=O)c1ccc2oc(-c3ccc4ccccc4c3)nc2c1`: the Potency result in test [4] and in test [1] was “inactive” each time.

On to `CC(C)c1onc(-c2c(Cl)cccc2Cl)c1COc1ccc(/C=C/c2cccc(C(=O)O)c2)c(Cl)c1`, for which the Potency entry in test [1] and in test [2] was “inactive” in each case.

With `CCNC(=O)Nc1ccc(Oc2ncnc(N)c2/C=N/OC)cc1Cl`, the Potency in test [4] was 20.9 µM (active); in test [1] it was 23.5 µM (active); in test [2] it was 16.6 µM (active).

In the case of `C=CC(=O)N1CC(N2CCN(C(=O)CNc3cc(C4(C)CC4)c(Cl)cc3O)CC2)C1`, the Potency result in test [1], in test [2] and in test [3] was “inactive” throughout.

For `O=C(NO)C1(CS(=O)(=O)c2ccc(Oc3ccc(Cl)cc3)cc2)CCOCC1`, in test [4], the Potency was 8.33 µM (active).

With `O=C(CCNC(=O)c1ccc(OC(F)(F)F)cc1)N[C@@H]1CCCc2ccccc21`, the Potency entry in test [1] and in test [3] was “inactive” throughout.

For `Cc1noc(-c2ccc(-c3ccc(C4(C(=O)O)CC4)cc3)cc2)c1NC(=O)O[C@H](C)c1ccccc1`, the Potency result in test [1] and in test [3] was “inactive” throughout.
